“And” between values parts separate entries of the source, which are not always exact repeats. Identical values can stand only once. Results filed as inconclusive are left out. A call without a number means that no potency is given here. Some compounds were tested as several samples or in several runs, with calls that do not always agree. The source made the active and inactive calls. The call rests on the fitted dose curve; in most records, active means well fitted cell-killing curve with a large enough effect in the repeat runs; inconclusive means weak or mixed curves, or effect the other way; inactive means flat fitted curve, though single readings scatter.
Potency means the concentration at half of the fitted maximal effect.

The assay is described as follows: qHTS RealTime-Glo MT Cell Viability Assay in HEK293 cells - 24 hour (AID 1224886). Further: nearly all actives have a fitted effect of over 50% in size. Particulars: RealTime-Glo luminescence; series mostly up to 76.8 µM. From the text:
National Center for Advancing Translational Sciences [NCATS]
NIH Chemical Genomics Center [NCGC]
U.S. Environmental Protection Agency [EPA]
National Institutes of Environmental Health Sciences [NIEHS]
National Toxicology Program [NTP]
U.S. Food and Drug Administration [FDA]
Measure of cell viability is critical in the cell-base assay. Analysis of cell viability is necessary for the characterization of cell responses to cytotoxic drugs and environmental stress. A RealTime-Glo MT Cell Viability Assay to monitor cell viability in real time of continues cell culture during 40 hours of compound treatment was used to screen Tox21 10K library compounds in Hek293 cells. The RealTime-Glo MT Cell Viability Assay is a nonlytic, homogeneous, bioluminescent method to measure cell viability in real time using a simple, plate-based method. The assay involves adding NanoLuc luciferase and a cell-permeant prosubstrate to cells in culture. Viable cells reduce the proprietary prosubstrate to generate a substrate for NanoLuc luciferase. This substrate diffuses from cells into the surrounding culture medium, where it is rapidly used by the NanoLuc Enzyme to produce a luminescent signal. The signal correlates with the number of viable cells, making the assay well suited for cytotoxicity studies.
Tox21 Assay Protocol Summary:
The mixture of Hek293 cell suspension and reagents were dispensed at 600cells/6 ul/well in 1536-well tissue culture treated black solid bottom plates using a Multidrop dispenser. After the assay plates were incubated at a 37 C/5% CO2 incubator for 5 hours, 23 nL of compounds dissolved in DMSO, positive and negative controls was transferred to the assay plate by a pintool work station. The plates were incubated at 37 C for 40 hours. The luminescence intensity were measured at 0h, 8h, 16h, 24h, 32h and 40h time points using ViewLux plate reader during compound treatment.
With `Cc1cccc(N(C)C(=S)Oc2ccc3ccccc3c2)c1`, the Potency entry was “inactive”.
For the molecule `CCC(C)c1ccccc1O` (stereo not given), the Potency result was “inactive”.
For the molecule `CCCCOCCOCCOCCO`, the Potency result is “inactive”.
As for `CCCCC(CC)COCC1CO1` (stereo not given), the entry is “inactive”.
As to `c1cc(-c2ccncc2)ccn1`, the Potency entry was “inactive”.
Turning to `CCCCC/C=C/C=C/C=O`, the Potency result is “inactive”.
`CC(C(=O)O)c1cccc(C(=O)c2ccccc2)c1` (stereo not given): the Potency entry was “inactive”.
Take `O=C(COc1ccc(Cl)cc1)N1CCN(Cc2ccc3c(c2)OCO3)CC1`: the Potency was 38.9 µM (active).
The result for `CCCCOCCOCCO` reads “inactive”.
For `CC(C)OC(=O)C(C)(C)Oc1ccc(C(=O)c2ccc(Cl)cc2)cc1`, the Potency is 19.5 µM (active) and 10.7 µM (active).
`O=C=Nc1ccc(Cc2ccc(N=C=O)cc2)cc1`: the Potency entry is “inactive”.
Regarding `COC(C)COC(C)COC(C)CO` (stereo not given), the Potency entry is “inactive”.
On to `O=C(c1ccc(OCCN2CCCCC2)cc1)c1c(-c2ccc(O)cc2)sc2cc(O)ccc12`, for which the Potency was 19.5 µM (active).
Take `COc1cccc2c1C(=O)c1c(O)c3c(c(O)c1C2=O)C[C@@](O)(C(=O)CO)C[C@@H]3O[C@H]1C[C@H](N)[C@H](O)[C@H](C)O1`: the Potency is 155 nM (active) and 301 nM (active).
`C#C[C@]1(O)CC[C@H]2[C@@H]3CCc4cc(OC)ccc4[C@H]3CC[C@@]21C`: the Potency is 34.7 µM (active) and 19 µM (active).
Turning to `Cc1ccc(C)c(O)c1C`, the Potency result was “inactive”.
With `CCCCC(CC)COC(=O)c1ccc(N(C)C)cc1` (stereo not given), the Potency result is “inactive”.
In the case of `Nc1ccc(S(=O)(=O)Nc2cnc3ccccc3n2)cc1`, the Potency result was “inactive”.
`CCC(C)CO` (stereo not given): the Potency entry is “inactive and 24.5 µM (active)”.
With `CC(=O)O[C@]1(C(C)=O)CC[C@H]2[C@@H]3C=C(Cl)C4=CC(=O)[C@@H]5C[C@@H]5[C@]4(C)[C@H]3CC[C@@]21C`, the Potency was 21.9 µM (active).
With `O=c1oc(=O)c2cc3c(=O)oc(=O)c3cc12`, the Potency entry was “inactive”.
With `O=C1OC2(c3cc(Br)c(O)c(Br)c3Oc3c2cc(Br)c(O)c3Br)c2c(Cl)c(Cl)c(Cl)c(Cl)c21`, the Potency entry is “inactive”.
Take `Cc1cccc(C(=O)O)c1`: the Potency result was “inactive”.
In the case of `Brc1cc(Oc2cc(Br)c(Br)c(Br)c2Br)c(Br)c(Br)c1Br`, the Potency entry was “inactive”.
Take `Clc1nc(Cl)c(Cl)c(Cl)c1Cl`: the Potency result was “inactive”.
Consider `CCCCCCCCCCCO`, for which the Potency result was “inactive”.
As for `Cc1c(C(N)=O)cc([N+](=O)[O-])cc1[N+](=O)[O-]`, the Potency entry is “inactive”.
Turning to `Cc1cccc([N+](=O)[O-])c1C`, the Potency entry is “inactive”.
As for `OCCO`, the entry is “inactive”; as for `OC[C@H]1O[C@@H]2O[C@H]3[C@H](O)[C@@H](O)[C@@H](O[C@H]4[C@H](O)[C@@H](O)[C@@H](O[C@H]5[C@H](O)[C@@H](O)[C@@H](O[C@H]6[C@H](O)[C@@H](O)[C@@H](O[C@H]7[C@H](O)[C@@H](O)[C@@H](O[C@H]8[C@H](O)[C@@H](O)[C@@H](O[C@H]1[C@H](O)[C@H]2O)O[C@@H]8CO)O[C@@H]7CO)O[C@@H]6CO)O[C@@H]5CO)O[C@@H]4CO)O[C@@H]3CO`, “inactive”; as for `COc1c(Cl)c(Cl)c(Cl)c(Cl)c1Cl`, “inactive”.
In the case of `COC(=O)c1ccccc1`, the Potency result was “inactive and 12.3 µM (active)”.
With `Cc1ccc2c(n1)Oc1ccc(C(C)C(=O)OCC(=O)N(C)C)cc1C2` (stereo not given), the Potency result was “inactive”.
`CCCCC(CC)COP(=O)(OCC(CC)CCCC)OCC(CC)CCCC` (stereo not given): the Potency entry is “inactive”.
Consider `c1ccc2c(c1)Oc1ccccc1S2`, for which the Potency entry was “inactive”.
For `O=CCc1ccccc1`, the Potency result is “inactive”.
As for `O=CCCCC=O`, the Potency is 42.1 µM (active) and inactive.
The result for `COC(=O)CCC(=O)OC` reads “inactive”.
As for `C/C=C/C(=O)O`, the entry is “inactive”; as for `CC(=O)c1ccccn1`, “inactive”.
